Screening results deposited in PubChem by Broad Institute.
This is one part of a sample in which hits are shown more often than they occur.
NOMO-1 viab – STK33 inhibitor candidate reducing NOMO-1 cell viability. NOMO-1 AML viability, CellTiter-Glo luminescence, 72 h. inhibition, % (concentration not given with the values). 37,000 compounds, 7.5% hits. AID 2330; in the data active = inhibition above about 80%
ROS inducer – raises reactive oxygen species in U2OS cancer cells; 46,000 compounds, 2% hits; U2OS ROS induction, H2DCF-DA fluorescence; ROS induction (% of piperlongumine), % at 10 µM; AID 624156; in the data active = ROS induction above about 79%, passing the limit was not always enough;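 note: 0% = DMSO vehicle median and 100% = reference compound median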
Numbers without * were called inactive.

How did Cc1ccc(NC(=O)CSC2CC(=O)N(c3ccc(F)cc3)C2=O)cc1Cl (stereo not drawn) do in these assays?
NOMO-1 viab: 20.2; ROS inducer: -7.0

How did C[C@@H]1CN([C@H](C)CO)C(=O)Cc2cc(NS(=O)(=O)c3ccc(Cl)cc3)ccc2O[C@H]1CN(C)Cc1ccc(-c2ccccc2)cc1 do in these assays?
NOMO-1 viab: 65.8; ROS inducer: 38.2

Results for COC(=O)COc1ccc(NC(=O)c2ccc(NC(C)=O)cc2)cc1 ?
NOMO-1 viab: 118.5*; ROS inducer: 59.7

Results for CC(C)NC(=O)Nc1cccc2c1O[C@H](CN(C)Cc1ccc(Oc3ccccc3)cc1)[C@H](C)CN([C@@H](C)CO)C2=O ?
NOMO-1 viab: -6.3; ROS inducer: 9.5

What do the screens show for `CCOC(=O)c1oc2ccc(OC)cc2c1CN1CCN(C)CC1`?
ROS inducer: -7.1

Results for COc1ccc(S(=O)(=O)N(C)C[C@@H]2OCCCC[C@@H](C)Oc3ccc(NS(=O)(=O)c4ccc(F)cc4)cc3C(=O)N([C@H](C)CO)C[C@@H]2C)cc1 ?
NOMO-1 viab: 63.5; ROS inducer: 128.3*

What do the screens show for `O=C(CSc1nsc(SCC(=O)c2ccccc2)n1)c1ccccc1`?
ROS inducer: 13.0

How did C[C@@H]1CCCCO[C@@H](CN(C)C(=O)Nc2ccccc2)[C@@H](C)CN([C@H](C)CO)C(=O)c2cc(NC(=O)CCC(F)(F)F)ccc2O1 do in these assays?
NOMO-1 viab: 21.9; ROS inducer: 95.1*

How did C[C@@H]1CN([C@@H](C)CO)C(=O)c2cc(NS(=O)(=O)c3ccc(Cl)cc3)ccc2O[C@@H]1CN(C)Cc1ccc(C(F)(F)F)cc1 do in these assays?
NOMO-1 viab: 123.4*; ROS inducer: 14.1

Results for CCN(Cc1ccccc1)C(=O)N1CCOCC1 ?
ROS inducer: -9.4

What do the screens show for `Cc1c(Cl)cccc1NC(=O)CSC1CC(=O)N(c2ccccc2)C1=O` (stereo not drawn)?
NOMO-1 viab: 25.8

What do the screens show for `C[C@@H]1CN([C@H](C)CO)C(=O)c2cccc(NC(=O)C3CCOCC3)c2O[C@H]1CN(C)Cc1ccc(Cl)c(Cl)c1`?
NOMO-1 viab: 30.5; ROS inducer: 26.3

Results for COC(=O)c1ccc(NC(=O)CCn2nc(-c3ccc(Cl)cc3)c3ccccc3c2=O)cc1 ?
NOMO-1 viab: 19.0; ROS inducer: 17.6

How did COc1ccc(S(=O)(=O)Nc2ccc3c(c2)CC(=O)N([C@H](C)CO)C[C@@H](C)[C@@H](CN(C)S(=O)(=O)c2c(C)noc2C)O3)cc1 do in these assays?
NOMO-1 viab: 6.6; ROS inducer: 88.9*

What do the screens show for `COc1ccc(C(=O)CC2(O)C(=O)N(Cc3ccc(C)cc3)c3ccc(Cl)cc32)cc1[N+](=O)[O-]` (stereo not drawn)?
NOMO-1 viab: 124.0*; ROS inducer: 70.3

How did Cc1ccc(S(=O)(=O)N(C)C[C@@H]2Oc3ccc(NC(=O)Cc4ccccc4)cc3C(=O)N([C@@H](C)CO)C[C@@H]2C)cc1 do in these assays?
NOMO-1 viab: 21.7; ROS inducer: 15.9

What do the screens show for `Cc1noc(C)c1S(=O)(=O)Nc1ccc2c(c1)C(=O)N([C@@H](C)CO)C[C@H](C)[C@@H](CN(C)Cc1ccc(Oc3ccccc3)cc1)O2`?
NOMO-1 viab: 25.6; ROS inducer: 45.9

How did O=C(NC1CC1)c1ccc2c(c1)N(Cc1ccccc1)C(=O)c1ccccc1S2 do in these assays?
ROS inducer: 0.8

Results for Cc1ccc2cccc(OCc3nnc(SCC(N)=O)n3C)c2n1 ?
NOMO-1 viab: -5.4; ROS inducer: -3.8

What do the screens show for `CCC1(C)Cc2c(sc3nc(SC)nc(SCC(=O)OC)c23)CO1` (stereo not drawn)?
NOMO-1 viab: -14.4

How did O=C1C(=O)N(Cc2ccco2)C(c2cccc(O)c2)C1C(=O)c1ccco1 (stereo not drawn) do in these assays?
NOMO-1 viab: 22.7

How did CC/C=C\C=C\C(O)C/C=C\CCCCCCCC(=O)O (stereo not drawn) do in these assays?
ROS inducer: 14.2

What do the screens show for `O=C(O)CCS(=O)(=O)c1cccc2cccnc12`?
NOMO-1 viab: -25.1; ROS inducer: -0.8

What do the screens show for `C[C@@H]1CN([C@H](C)CO)C(=O)CCCn2cc(nn2)CO[C@H]1CN(C)Cc1ccc2c(c1)OCO2`?
ROS inducer: 11.6

What do the screens show for `COC(=O)c1ccc(NC(=O)CSc2nnc(-c3ccc(NC(C)=O)cc3)n2C)cc1`?
NOMO-1 viab: 11.2; ROS inducer: 0.7

Results for OCCN(CCO)c1nc(-c2ccccc2)nc2sc(-c3ccccc3)cc12 ?
NOMO-1 viab: inconclusive; ROS inducer: 115.8*

Results for C[C@@H]1CN([C@H](C)CO)C(=O)c2cc(NC(=O)C3CCCCC3)ccc2O[C@@H]1CN(C)S(=O)(=O)c1ccccc1 ?
NOMO-1 viab: 15.5; ROS inducer: 8.2

What do the screens show for `C[C@H](CO)N1C[C@H](C)[C@@H](CN(C)C(=O)Nc2ccc(C(F)(F)F)cc2)Oc2c(NC(=O)Nc3ccccc3)cccc2C1=O`?
NOMO-1 viab: 12.6; ROS inducer: -6.9

What do the screens show for `C[C@@H]1CN([C@@H](C)CO)C(=O)c2cccc(NS(=O)(=O)c3cn(C)cn3)c2O[C@@H]1CN(C)C`?
NOMO-1 viab: 23.4; ROS inducer: 0.7

What do the screens show for `C[C@@H]1CN([C@@H](C)CO)C(=O)Cc2cc(NC(=O)Nc3ccccc3)ccc2O[C@@H]1CN(C)Cc1ccc(C(=O)Nc2ccccc2N)cc1`?
NOMO-1 viab: 124.1*; ROS inducer: 28.5

Results for COC(=O)C1=C(C)NC2=C(C(=O)c3ccccc32)C1c1cc(Cl)c(OCc2ccc([N+](=O)[O-])cc2)c(OC)c1 (stereo not drawn) ?
NOMO-1 viab: 34.2; ROS inducer: 8.3

Results for C[C@@H]1CN([C@@H](C)CO)C(=O)c2cccc(NC(=O)c3ccc(-c4nccs4)cc3)c2O[C@@H]1CN(C)Cc1ccc(-c2ccccc2)cc1 ?
NOMO-1 viab: 56.7; ROS inducer: 66.7

What do the screens show for `Cc1ccc(S(=O)(=O)Nc2ccc3c(c2)C(=O)N([C@@H](C)CO)C[C@@H](C)[C@H](CN(C)Cc2ccc(Oc4ccccc4)cc2)O3)cc1`?
NOMO-1 viab: 56.8; ROS inducer: 14.0

How did COc1ccc(C(C)C)cc1S(=O)(=O)n1cnc2ccccc21 do in these assays?
NOMO-1 viab: 122.6*; ROS inducer: 29.4

How did Cc1ccc(S(=O)(=O)N2CCN(c3nc(NC4CCCC4)c4ccccc4n3)CC2)cc1 do in these assays?
ROS inducer: 151.6*

Results for Cc1ccc(S(=O)(=O)Nc2ccc3c(c2)C(=O)N([C@H](C)CO)C[C@@H](C)[C@H](CN(C)Cc2ccc(Oc4ccccc4)cc2)O3)cc1 ?
NOMO-1 viab: 83.5*; ROS inducer: 30.9

What do the screens show for `C[C@@H]1CN([C@@H](C)CO)C(=O)c2cc(NC(=O)CCC(F)(F)F)ccc2O[C@@H]1CN(C)Cc1ccc(C(=O)O)cc1`?
NOMO-1 viab: 10.2; ROS inducer: -6.8

Results for C[C@@H]1CN([C@@H](C)CO)C(=O)Cc2cc(NS(=O)(=O)c3ccccc3)ccc2O[C@@H]1CN(C)Cc1ccncc1 ?
NOMO-1 viab: -12.8; ROS inducer: -1.4

How did COc1ccc(S(=O)(=O)N(C)C[C@H]2Oc3ccc(NS(=O)(=O)c4c(C)noc4C)cc3CC(=O)N([C@H](C)CO)C[C@H]2C)cc1 do in these assays?
NOMO-1 viab: 5.9; ROS inducer: 7.9
